Data reported in the supplement of paper PMC10849652.
About 7,900 targets were measured; listed, in parts, are those with a hit and a random draw of the rest. About 0.6% of all pairs of compound and target were hits.

Key:
Assay in all cases: log2 fold change, soluble protein after heating vs DMSO (PISA); higher = thermal stabilisation; K562 cells, 10 uM, 30 min; active = over 0.2 and 3.5 SD of the protein, either way, in both replicates (recomputed)
[1] = compound: CC[C@@H]1C(=O)N(C)c2cnc(Nc3ccc(C(=O)NC4CCN(C)CC4)cc3OC)nc2N1C1CCCC1
Procedure, shortened: (§1)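 Soluble protein was defined as the supernatant after 21,000xg for 90 min. It came from K562 cells at 2×10^6 cells/mL given 10 μM compound for 30 min, heated in aliquots for 3 min across 48°C-58°C, pooled, and extracted in PBS with 0.5% NP-40 at 4°C, and was quantified by TMTpro 16plex LC-MS/MS with equalised channel sums. Thermal stability against control samples, from duplicates, is reported as log2 fold change.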

volasertib = compound: CC[C@@H]1C(=O)N(C)c2cnc(Nc3ccc(C(=O)N[C@H]4CC[C@H](N5CCN(CC6CC6)CC5)CC4)cc3OC)nc2N1C(C)C [volasertib]
Procedure, shortened: as §1

[2] = compound: CC[C@H](C)N1C=C(C2=C(C=C(C=C21)C3=CN=C(C=C3)N4CCNCC4)C(=O)NCC5=C(C=C(NC5=O)C)C)C
Procedure, shortened: as §1

epoxomicin = compound: CC[C@H](C)[C@@H](C(=O)N[C@@H]([C@@H](C)O)C(=O)N[C@@H](CC(C)C)C(=O)[C@]1(CO1)C)NC(=O)[C@H]([C@@H](C)CC)N(C)C(=O)C [epoxomicin]
Procedure, shortened: as §1

[3] = compound: CCn1c(C(=O)N(C2CC2)C2CC2)cc2c3c(ncn3C)c(Nc3cc(C)n(C)n3)nc21
Procedure, shortened: as §1

[4] = compound: CCn1cc(-c2ccnc3[nH]c(-c4cccc(CN(C)C)c4)cc23)c(-c2ccc(NC(=O)N(C)C)cc2)n1
Procedure, shortened: as §1

[5] = compound: CN(C)CC(=O)Nc1ccc2[nH]c(=O)c3ccccc3c2c1
Procedure, shortened: as §1

rosiglitazone = compound: CN(CCOC1=CC=C(C=C1)C[C@H]2C(=O)NC(=O)S2)C3=CC=CC=N3 (racemic) [rosiglitazone]
Procedure, shortened: as §1

[6] = compound: CN1C2=C(C3=C1C(=O)N(N=C3)CC4=CC(=CC=C4)N)SC(=C2)S(=O)C
Procedure, shortened: as §1

[7] = compound: CN1CCC(CNc2ccc3ncc(-c4cccc(OC(F)(F)F)c4)n3n2)CC1
Procedure, shortened: as §1

saracatinib = compound: CN1CCN(CCOc2cc(OC3CCOCC3)c3c(Nc4c(Cl)ccc5c4OCO5)ncnc3c2)CC1 [saracatinib]
Procedure, shortened: as §1

sotrastaurin = compound: CN1CCN(c2nc(C3=C(c4c[nH]c5ccccc45)C(=O)NC3=O)c3ccccc3n2)CC1 [sotrastaurin]
Procedure, shortened: as §1

alvocidib = compound: CN1CC[C@H](c2c(O)cc(O)c3c(=O)cc(-c4ccccc4Cl)oc23)[C@H](O)C1 [alvocidib]
Procedure, shortened: as §1

Tubastatin A = compound: CN1CCc2c(c3ccccc3n2Cc2ccc(C(=O)NO)cc2)C1 [Tubastatin A]
Procedure, shortened: as §1

[8] = compound: CNC(=O)C1=CC=CC=C1NC2=NC(=NC=C2Cl)NC3=C(C=C(C=C3)N4CCOCC4)OC
Procedure, shortened: as §1

defactinib = compound: CNC(=O)c1ccc(Nc2ncc(C(F)(F)F)c(NCc3nccnc3N(C)S(C)(=O)=O)n2)cc1 [defactinib]
Procedure, shortened: as §1

rucaparib = compound: CNCc1ccc(-c2[nH]c3cc(F)cc4c3c2CCNC4=O)cc1 [rucaparib]
Procedure, shortened: as §1

[9] = compound: CNc1nc(-c2ccc3c(N)n[nH]c3c2)cc(N2C[C@@H](C(=O)NC3CCCCC3)CC[C@H]2C)n1
Procedure, shortened: as §1

encorafenib = compound: COC(=O)N[C@@H](C)CNc1nccc(-c2cn(C(C)C)nc2-c2cc(Cl)cc(NS(C)(=O)=O)c2F)n1 [encorafenib]
Procedure, shortened: as §1

[10] = compound: COC(=O)[C@H](CCSC)NC(=O)C1=C(C=C(C=C1)NC[C@H](CS)N)C2=CC=CC=C2
Procedure, shortened: as §1

Measured: log2 fold change

TMEM161B (UniProt Q8NDZ6)
UniProt Q8NDZ6, sequence (Q8NDZ6 whole entry, looked up): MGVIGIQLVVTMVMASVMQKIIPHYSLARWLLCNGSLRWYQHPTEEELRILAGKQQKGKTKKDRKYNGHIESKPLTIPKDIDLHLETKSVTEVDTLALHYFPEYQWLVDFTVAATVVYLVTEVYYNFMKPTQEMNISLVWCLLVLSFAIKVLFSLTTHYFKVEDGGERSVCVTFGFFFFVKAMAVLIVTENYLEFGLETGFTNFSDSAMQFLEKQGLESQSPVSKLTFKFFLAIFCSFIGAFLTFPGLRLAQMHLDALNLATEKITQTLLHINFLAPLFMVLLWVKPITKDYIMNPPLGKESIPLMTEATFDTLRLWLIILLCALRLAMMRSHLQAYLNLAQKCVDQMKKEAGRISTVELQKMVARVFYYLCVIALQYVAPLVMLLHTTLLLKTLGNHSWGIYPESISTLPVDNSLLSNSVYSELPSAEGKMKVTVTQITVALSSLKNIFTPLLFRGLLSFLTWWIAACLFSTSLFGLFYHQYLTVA
inactive: [1] -0.028 | volasertib -0.038 | [2] 0.062 | epoxomicin 0.058 | [3] 0.01 | [4] 0.02 | [5] 0.079 | rosiglitazone 0.028 | [6] -0.068 | [7] -0.186 | saracatinib 0.048 | sotrastaurin 0.037 | alvocidib -0.037 | Tubastatin A -0.007 | [8] -0.043 | defactinib -0.061 | rucaparib 0.013 | [9] -0.049 | encorafenib -0.023 | [10] -0.05

TMEM179B (UniProt Q7Z7N9)
UniProt Q7Z7N9, sequence (Q7Z7N9 whole entry, looked up): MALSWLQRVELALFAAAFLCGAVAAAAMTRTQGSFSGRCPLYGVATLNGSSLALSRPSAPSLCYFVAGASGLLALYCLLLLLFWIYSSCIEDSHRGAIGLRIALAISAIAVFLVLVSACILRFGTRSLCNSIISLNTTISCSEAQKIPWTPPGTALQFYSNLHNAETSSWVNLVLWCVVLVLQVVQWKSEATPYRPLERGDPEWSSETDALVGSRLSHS
inactive: [1] 0.05 | volasertib 0.052 | [2] 0.029 | [3] 0.026 | [4] 0.039 | rosiglitazone -0.027 | [7] -0.128 | sotrastaurin 0.151 | alvocidib 0.097 | Tubastatin A 0.036 | [8] 0.044 | rucaparib 0.026 | encorafenib -0.015
active: epoxomicin -0.44

TMEM104 (UniProt Q8NE00)
UniProt Q8NE00, sequence (Q8NE00 whole entry, looked up): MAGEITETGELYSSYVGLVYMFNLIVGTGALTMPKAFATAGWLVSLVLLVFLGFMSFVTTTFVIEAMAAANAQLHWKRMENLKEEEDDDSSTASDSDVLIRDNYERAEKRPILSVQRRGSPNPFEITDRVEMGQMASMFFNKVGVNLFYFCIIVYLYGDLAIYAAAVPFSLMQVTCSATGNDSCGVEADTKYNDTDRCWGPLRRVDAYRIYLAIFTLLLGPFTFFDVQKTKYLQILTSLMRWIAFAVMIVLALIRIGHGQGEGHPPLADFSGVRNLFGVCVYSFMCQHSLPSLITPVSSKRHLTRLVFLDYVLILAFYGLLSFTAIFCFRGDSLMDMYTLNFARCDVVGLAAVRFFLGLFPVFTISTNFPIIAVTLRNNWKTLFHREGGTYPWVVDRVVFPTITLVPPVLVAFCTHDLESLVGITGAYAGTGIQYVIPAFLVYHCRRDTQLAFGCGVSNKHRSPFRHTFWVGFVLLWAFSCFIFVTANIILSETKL
inactive: [1] -0.019 | volasertib 0.043 | [2] -0.033 | epoxomicin -0.19 | [3] -0.027 | [4] 0.204 | [6] 0.12 | [7] 0.018 | saracatinib -0.024 | alvocidib -0.013 | [8] -0.007 | rucaparib 0.06 | [9] -0.122 | encorafenib 0.056

TRIM4 (UniProt Q9C037)
active: [8] 0.439
inactive: [1] 0.01 | volasertib -0.042 | [2] 0.178 | epoxomicin 0.111 | [3] 0.063 | [4] -0.069 | [5] 0.03 | rosiglitazone 0.021 | [7] 0.294 | sotrastaurin 0.024 | alvocidib -0.029 | Tubastatin A 0.097 | defactinib -0.029 | rucaparib 0.031 | encorafenib 0.04 | [10] -0.108

WAPL isoform 3 (UniProt Q7Z5K2)
UniProt Q7Z5K2, sequence (Q7Z5K2 whole entry, looked up): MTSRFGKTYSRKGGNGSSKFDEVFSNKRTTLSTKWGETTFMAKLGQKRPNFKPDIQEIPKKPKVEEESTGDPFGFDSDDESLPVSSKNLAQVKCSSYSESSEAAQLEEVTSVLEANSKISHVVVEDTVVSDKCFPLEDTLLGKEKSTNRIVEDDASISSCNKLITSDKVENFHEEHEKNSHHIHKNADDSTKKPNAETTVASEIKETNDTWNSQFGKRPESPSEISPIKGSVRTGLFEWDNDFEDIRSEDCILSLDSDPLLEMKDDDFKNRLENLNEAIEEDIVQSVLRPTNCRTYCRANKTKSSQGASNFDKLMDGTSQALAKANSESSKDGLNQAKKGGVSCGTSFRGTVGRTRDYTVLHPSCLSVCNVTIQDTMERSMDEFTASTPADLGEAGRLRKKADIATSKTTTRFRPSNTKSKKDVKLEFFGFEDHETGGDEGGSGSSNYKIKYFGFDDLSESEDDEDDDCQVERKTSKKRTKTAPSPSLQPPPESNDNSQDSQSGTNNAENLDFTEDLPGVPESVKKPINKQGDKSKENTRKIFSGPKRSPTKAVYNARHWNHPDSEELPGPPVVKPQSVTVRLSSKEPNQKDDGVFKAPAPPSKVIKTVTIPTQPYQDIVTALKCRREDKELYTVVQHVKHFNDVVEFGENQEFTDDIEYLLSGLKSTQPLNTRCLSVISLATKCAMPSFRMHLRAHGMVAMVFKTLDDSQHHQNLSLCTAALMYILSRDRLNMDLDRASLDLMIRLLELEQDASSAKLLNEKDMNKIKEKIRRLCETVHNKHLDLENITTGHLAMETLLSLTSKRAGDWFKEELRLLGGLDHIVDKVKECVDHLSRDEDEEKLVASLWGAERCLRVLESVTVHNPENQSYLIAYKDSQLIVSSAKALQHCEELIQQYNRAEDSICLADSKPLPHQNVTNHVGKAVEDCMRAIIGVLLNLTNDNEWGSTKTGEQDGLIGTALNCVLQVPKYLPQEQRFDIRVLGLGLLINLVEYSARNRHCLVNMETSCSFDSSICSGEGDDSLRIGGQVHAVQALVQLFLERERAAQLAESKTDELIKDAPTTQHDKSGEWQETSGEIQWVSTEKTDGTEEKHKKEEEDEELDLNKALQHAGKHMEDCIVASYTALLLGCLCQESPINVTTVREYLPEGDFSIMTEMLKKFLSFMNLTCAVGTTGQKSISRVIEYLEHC
inactive: [1] -0.183 | [2] 0.164 | epoxomicin 0.101 | [3] -0.038 | [4] 0.015 | [5] 0.104 | rosiglitazone -0.06 | [6] -0.018 | [7] -0.246 | saracatinib 0.043 | sotrastaurin -0.144 | alvocidib -0.296 | Tubastatin A 0.063 | [8] -0.008 | defactinib -0.265 | rucaparib -0.066 | [9] -0.052 | encorafenib 0.212 | [10] -0.079
active: volasertib -0.61

UFL1 (UniProt O94874)
UniProt O94874, sequence (O94874 whole entry, looked up): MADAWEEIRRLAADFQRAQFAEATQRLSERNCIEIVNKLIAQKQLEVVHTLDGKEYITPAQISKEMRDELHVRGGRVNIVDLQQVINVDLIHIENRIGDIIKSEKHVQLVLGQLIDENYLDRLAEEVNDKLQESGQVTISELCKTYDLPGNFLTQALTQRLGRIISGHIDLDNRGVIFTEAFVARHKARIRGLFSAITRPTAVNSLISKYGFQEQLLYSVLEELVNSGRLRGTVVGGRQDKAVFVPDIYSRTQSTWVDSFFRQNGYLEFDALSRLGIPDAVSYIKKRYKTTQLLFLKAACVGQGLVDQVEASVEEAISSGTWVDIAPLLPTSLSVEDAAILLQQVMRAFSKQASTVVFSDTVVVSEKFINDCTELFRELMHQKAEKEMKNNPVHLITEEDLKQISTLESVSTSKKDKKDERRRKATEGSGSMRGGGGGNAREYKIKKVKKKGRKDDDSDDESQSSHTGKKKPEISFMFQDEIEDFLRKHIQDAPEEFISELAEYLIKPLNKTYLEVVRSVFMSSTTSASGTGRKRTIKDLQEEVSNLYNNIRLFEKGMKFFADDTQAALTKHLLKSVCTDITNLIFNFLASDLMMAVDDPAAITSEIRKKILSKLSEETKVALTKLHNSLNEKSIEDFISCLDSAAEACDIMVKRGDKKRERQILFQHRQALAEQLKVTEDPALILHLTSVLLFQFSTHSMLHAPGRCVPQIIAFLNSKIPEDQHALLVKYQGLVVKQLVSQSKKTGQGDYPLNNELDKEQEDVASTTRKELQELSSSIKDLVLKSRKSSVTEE
active: volasertib -0.351
inactive: [1] -0.063 | [2] 0.086 | epoxomicin 0.004 | [3] -0.06 | [4] -0.023 | [5] 0.054 | rosiglitazone 0.06 | [6] 0.04 | [7] -0.089 | saracatinib -0.033 | sotrastaurin -0.035 | alvocidib 0.027 | Tubastatin A 0.076 | [8] 0.018 | defactinib -0.045 | rucaparib 0.1 | [9] 0 | encorafenib 0.121 | [10] -0.119

VWA3B isoform 6 (UniProt Q502W6)
UniProt Q502W6, sequence (Q502W6 whole entry, looked up): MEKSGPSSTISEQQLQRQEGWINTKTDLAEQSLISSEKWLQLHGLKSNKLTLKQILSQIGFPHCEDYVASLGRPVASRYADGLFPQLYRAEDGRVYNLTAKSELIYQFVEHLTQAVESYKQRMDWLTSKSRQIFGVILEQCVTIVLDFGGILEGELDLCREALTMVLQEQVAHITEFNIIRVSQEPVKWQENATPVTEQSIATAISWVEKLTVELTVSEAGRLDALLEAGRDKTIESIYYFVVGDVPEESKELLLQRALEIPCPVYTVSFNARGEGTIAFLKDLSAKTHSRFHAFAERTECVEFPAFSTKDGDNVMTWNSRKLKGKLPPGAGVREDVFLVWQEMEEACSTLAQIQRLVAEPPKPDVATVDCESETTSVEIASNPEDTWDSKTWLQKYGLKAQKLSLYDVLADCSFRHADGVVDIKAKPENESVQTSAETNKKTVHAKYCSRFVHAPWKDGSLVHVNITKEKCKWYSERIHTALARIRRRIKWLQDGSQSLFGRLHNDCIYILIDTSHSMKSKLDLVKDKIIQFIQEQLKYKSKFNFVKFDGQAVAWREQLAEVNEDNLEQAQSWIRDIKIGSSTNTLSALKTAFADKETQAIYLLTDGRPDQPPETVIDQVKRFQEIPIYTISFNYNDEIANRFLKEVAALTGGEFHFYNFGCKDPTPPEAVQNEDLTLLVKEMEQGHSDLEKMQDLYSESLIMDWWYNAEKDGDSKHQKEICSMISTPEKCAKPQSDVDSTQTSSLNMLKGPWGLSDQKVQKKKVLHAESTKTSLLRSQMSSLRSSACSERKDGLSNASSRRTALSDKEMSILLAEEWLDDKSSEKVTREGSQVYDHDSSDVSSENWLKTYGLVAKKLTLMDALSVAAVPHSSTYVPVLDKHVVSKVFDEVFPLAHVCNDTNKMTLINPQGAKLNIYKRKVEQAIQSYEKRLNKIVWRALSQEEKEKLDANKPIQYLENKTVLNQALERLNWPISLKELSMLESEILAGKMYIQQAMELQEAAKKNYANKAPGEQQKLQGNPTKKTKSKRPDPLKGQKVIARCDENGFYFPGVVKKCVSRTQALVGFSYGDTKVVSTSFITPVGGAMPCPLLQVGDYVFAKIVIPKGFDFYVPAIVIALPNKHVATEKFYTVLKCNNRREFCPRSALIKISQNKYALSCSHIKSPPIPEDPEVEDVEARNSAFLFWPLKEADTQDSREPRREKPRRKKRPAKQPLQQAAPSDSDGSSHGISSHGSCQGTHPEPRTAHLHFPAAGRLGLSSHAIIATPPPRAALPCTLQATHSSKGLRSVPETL
active: volasertib -0.631
inactive: [1] -0.038 | [2] -0.203 | epoxomicin -0.262 | [3] -0.037 | [4] -0.125 | [5] -0.007 | rosiglitazone 0.076 | [6] -0.023 | [7] -0.234 | saracatinib 0.042 | alvocidib 0.079 | Tubastatin A -0.018 | [8] 0.017 | defactinib 0.039 | rucaparib -0.448 | [9] -0.076 | encorafenib 0.095 | [10] -0.04

TMEM41A (UniProt Q96HV5)
inactive: [1] 0.036 | volasertib 0.035 | [2] -0.05 | epoxomicin -0.055 | [3] 0.021 | [4] 0.165 | [5] -0.049 | rosiglitazone -0.002 | [6] 0 | [7] 0.01 | saracatinib 0.03 | sotrastaurin -0.057 | Tubastatin A -0.068 | [8] 0.008 | defactinib 0.003 | rucaparib -0.009 | [9] -0.011 | encorafenib 0.025 | [10] -0.012

TRIM44 (UniProt Q96DX7)
UniProt Q96DX7, sequence (Q96DX7 whole entry, looked up): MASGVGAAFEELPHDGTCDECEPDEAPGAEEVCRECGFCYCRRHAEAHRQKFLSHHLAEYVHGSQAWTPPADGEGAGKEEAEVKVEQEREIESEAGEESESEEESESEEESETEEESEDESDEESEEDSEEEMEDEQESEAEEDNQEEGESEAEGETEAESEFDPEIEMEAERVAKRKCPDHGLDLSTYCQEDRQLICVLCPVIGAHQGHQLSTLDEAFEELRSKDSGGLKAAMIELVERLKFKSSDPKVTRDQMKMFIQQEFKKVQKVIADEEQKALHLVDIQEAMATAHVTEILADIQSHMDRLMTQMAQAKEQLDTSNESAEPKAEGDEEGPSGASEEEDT
inactive: [1] 0.003 | volasertib -0.028 | [2] -0.024 | [3] 0.014 | [4] 0.005 | [5] -0.004 | rosiglitazone 0.035 | [6] -0.069 | [7] 0.041 | saracatinib 0.035 | sotrastaurin -0.076 | alvocidib -0.008 | Tubastatin A 0.116 | [8] -0.01 | defactinib -0.053 | rucaparib -0.092 | [9] -0.026 | encorafenib 0.032 | [10] 0.025
